Only some compounds are listed: those with a hit (about 4.8% of all), similar ones and a draw of the others.
NALP1 inh = NALP1 inflammasome inhibitors in reconstituted yeast, colorimetric, S. cerevisiae, triplicate retest | inhibition, % at 10 µM | S. cerevisiae NALP1/ASC/caspase-1 growth, X-gal OD620, 72 h | 0.61% of 280,000 active | AID 2071, 2009; in the data active means inhibition mostly above about 24%, no sharp cut-off; inactive means mostly below about 32%
TIM10 inh = growth inhibitors of isogenic TIM10 control yeast, primary screen, counter-screen for tim10-1 yeast inhibitor project, luminescence, uHTS. S. cerevisiae TIM10 strain growth, BacTiter-Glo luminescence, 24 h. AID 463195, 2010. 1.4% of 330,000 active. inhibition, % at 10 µM;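 active means inhibition of 40% or more at the single tested concentration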;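 further: wild-type TIM10 isogenic control strain grown at permissive 25 °C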
tim23-1 inh = growth inhibitors of tim23-1 mutant yeast, primary screen, luminescence, uHTS | S. cerevisiae tim23-1 growth, BacTiter-Glo luminescence, 24 h | inhibition, % at 20 µM | 1.3% of 330,000 active | AID 463212, 2010;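 active means growth inhibition of the mutant yeast at or above 50%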;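 further: temperature-sensitive mutant grown at 25 °C; plate controls were DMSO-treated mutant yeast for no effect and medium wells lacking yeast for full effect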
tim10-1 inh = growth inhibitors of tim10-1 mutant yeast, primary screen, luminescence, uHTS. S. cerevisiae tim10-1 ts strain growth, BacTiter-Glo, 24 h. inhibition, % at 20 µM. 2.2% of 330,000 active. AID 463190, 2010;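 active means inhibition of at least 40%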;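 further: mutant grown at 25 °C; 0% = DMSO wells with yeast and 100% = wells holding no yeast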
SKKanGAS inh = S. pyogenes SKKanGAS growth inhibitors in kanamycin, primary screen, streptokinase expression inhibitor project, SKKanGAS strain, BacTiter-Glo luminescence. 6 h. inhibition, % at 7.5 µM. 1.3% of 300,000 active;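 active means mean replicate score, as percent of positive control median, at least 50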;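 further: strain carries kanamycin resistance gene driven by streptokinase promoter and grows in 40 µg/ml kanamycin; loss of luminescence reflects streptokinase promoter inhibition or plain growth inhibition; 0% = median of DMSO wells and 100% = positive control at its reference dose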
PfHsp90 yeast 2 = growth inhibition of PfHsp90-expressing yeast, primary screen, antimalarial PfHsp90 inhibitor project, S. cerevisiae, BacTiter-Glo luminescence, single point, set 2 | BacTiter-Glo ATP, 48 h; yeast lacking PDR1 and PDR3 efflux regulators | inhibition, % at 9.4 µM | 0.32% of 310,000 active | AID 504621, 2011;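 active means every replicate shows inhibition above about 80%, whatever the replicate mean, limit read from the data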;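 further: 0% = DMSO neutral controls and 100% = 20 µM radicicol positive controls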
tim23-1 confirm = tim23-1 mutant yeast growth inhibitors, confirmation, luminescence, single concentration. inhibition, % at 20 µM. S. cerevisiae tim23-1 growth, BacTiter-Glo luminescence, 24 h. 83% of 4,400 active. shares compounds with tim23-1 inh;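 active means inhibition above about 39% in either of two replicate wells at 20 µM, limit read from the data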;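 further: temperature-sensitive tim23-1 mutant grown at 25 °C; 0% = DMSO wells with yeast and 100% = medium wells without yeast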
Starred values were filed as active, the others as inactive.

CCOc1ccc(/C=N/NC(=O)c2csc(C)c2C)c(OCC)c1 was read as NALP1 inh 28, TIM10 inh -13, tim23-1 inh 6, tim10-1 inh 5, SKKanGAS inh -5 and PfHsp90 yeast 2 5.
For Cc1cccc(NC(=O)/C(C#N)=C/c2ccc(Cl)cc2)n1 the results were NALP1 inh 6, TIM10 inh 32, tim23-1 inh 60*, tim10-1 inh 30, SKKanGAS inh 2, PfHsp90 yeast 2 -2 and tim23-1 confirm 68*.
Screening O=C(Nc1cccc(N=Cc2cc(Cl)cc(Br)c2O)c1)c1ccco1 returned NALP1 inh 12, TIM10 inh 12, tim23-1 inh 78*, tim10-1 inh 20, SKKanGAS inh 9, PfHsp90 yeast 2 43 and tim23-1 confirm 90*.
For CC(=O)NC1C(OCc2cccc(Br)c2)OC(COC(C)=O)C(OC(C)=O)C1OC(C)=O (stereo unspecified) the results were NALP1 inh 11, TIM10 inh 6, tim23-1 inh 93*, tim10-1 inh -6, SKKanGAS inh -1, PfHsp90 yeast 2 21 and tim23-1 confirm 13.
For COc1cccc(C(=O)c2c(-c3ccccc3)ncc3cc(OC)c(OC)cc23)c1 the results were TIM10 inh -13, tim23-1 inh 54*, tim10-1 inh 21, PfHsp90 yeast 2 -4 and tim23-1 confirm 33.
Screening O=C1C=C(c2cccc(Cl)c2O)C[C@@H](c2ccc3c(c2)OCO3)C1 returned TIM10 inh 29, tim23-1 inh 67*, tim10-1 inh 34, PfHsp90 yeast 2 -139 and tim23-1 confirm 54*.
Screening c1ccc(Oc2cc(-n3cncn3)ncn2)cc1 returned NALP1 inh 22, TIM10 inh 7, tim23-1 inh 11, tim10-1 inh 25, SKKanGAS inh -1 and PfHsp90 yeast 2 -37.
For CSc1nc2nc3c(cc2c(=O)n1-c1ccccc1C)CCCC3 the results were NALP1 inh 14, TIM10 inh 10, tim23-1 inh 55*, tim10-1 inh 17, SKKanGAS inh -7, PfHsp90 yeast 2 23 and tim23-1 confirm 44*.
OC[C@@H]1[C@@H](c2ccc(F)cc2)C(c2cccc(Cl)c2)=NN1c1ccccc1 was read as TIM10 inh 16, tim23-1 inh 53*, tim10-1 inh 21, PfHsp90 yeast 2 -24 and tim23-1 confirm 39.
Screening CC[n+]1c(C=C2C=C(C)OC(C)=C2)sc2ccccc21 returned NALP1 inh 17, TIM10 inh -3, tim23-1 inh -29, tim10-1 inh -3, SKKanGAS inh 5 and PfHsp90 yeast 2 -9.
Screening COc1ccccc1NCc1cc(=O)oc2c(C)c(O)ccc12 returned NALP1 inh 11, TIM10 inh 2, tim23-1 inh 3, tim10-1 inh 6, SKKanGAS inh 12 and PfHsp90 yeast 2 12.
`O=C(Nc1ccc(-c2ccc(N3CCCCC3)nn2)cc1)c1ccco1` gave TIM10 inh 30, tim23-1 inh 63*, tim10-1 inh 27, SKKanGAS inh 20 and tim23-1 confirm 66*.
Screening COc1ccc(C2=C(C=O)Cc3ccccc3O2)cc1 returned TIM10 inh 25, tim23-1 inh 51*, tim10-1 inh 33, SKKanGAS inh -7, PfHsp90 yeast 2 -12 and tim23-1 confirm 53*.
`CCN(CC)c1ccc(NC(=S)NC(=O)C2CCC2)cc1` gave NALP1 inh -9, TIM10 inh 29, tim23-1 inh 58*, tim10-1 inh 39, SKKanGAS inh -7, PfHsp90 yeast 2 2 and tim23-1 confirm 32.
Screening CC1CCN(c2ccc(NC(=O)c3ccc([N+](=O)[O-])o3)cc2)CC1 returned TIM10 inh 25, tim23-1 inh 56*, tim10-1 inh 37, SKKanGAS inh 43 and tim23-1 confirm -13.
For COc1ccc(Cl)cc1C(=O)NNC(=O)CSc1nnc2ccccn12 the results were NALP1 inh -13, TIM10 inh -13, tim23-1 inh 9, tim10-1 inh 1, SKKanGAS inh 3 and PfHsp90 yeast 2 1.
For Cc1ccc(S(=O)(=O)CCSc2nccn2C)cc1 the results were NALP1 inh 15, TIM10 inh -7, tim23-1 inh 1, tim10-1 inh -14, SKKanGAS inh 0 and PfHsp90 yeast 2 -11.
C=CCNC1=C(Cl)C(=O)c2ccccc2C1=O was read as NALP1 inh 34, TIM10 inh 36, tim23-1 inh 54*, tim10-1 inh 37, SKKanGAS inh 8, PfHsp90 yeast 2 -33 and tim23-1 confirm 44*.
Screening COC(=O)C1=NN(c2ccccc2)C2(S1)SC(C(C)=O)=C(C)N2c1ccccc1 (stereo unspecified) returned NALP1 inh 9, TIM10 inh 25, tim23-1 inh 31, tim10-1 inh 33, SKKanGAS inh -3 and PfHsp90 yeast 2 1.
Screening CN(C)S(=O)(=O)c1ccc(N2CCCC2)c(C(=O)Nc2ccccc2)c1 returned TIM10 inh 1, tim23-1 inh 14, tim10-1 inh 9, SKKanGAS inh -7 and PfHsp90 yeast 2 -16.
For COC(=O)COc1ccc2c(c1)O/C(=C\c1cccc([N+](=O)[O-])c1)C2=O the results were NALP1 inh -5, TIM10 inh 27, tim23-1 inh 26, tim10-1 inh 27, SKKanGAS inh 6 and PfHsp90 yeast 2 8.
COc1ccc(CCNC(=O)c2cc([N+](=O)[O-])cc([N+](=O)[O-])c2)cc1OC was read as NALP1 inh 4, SKKanGAS inh 8 and PfHsp90 yeast 2 -15.
`CCN(CC)S(=O)(=O)c1ccc2[nH]cc(C(=O)NCCCN3CCCCC3)c(=O)c2c1` gave NALP1 inh 23, TIM10 inh 11, tim23-1 inh 3, tim10-1 inh -4, SKKanGAS inh -1 and PfHsp90 yeast 2 4.
`Cc1cccc(NC(=O)c2cc3ccccc3o2)c1` gave NALP1 inh 10, TIM10 inh 25, tim23-1 inh 54*, tim10-1 inh -30, SKKanGAS inh -18, PfHsp90 yeast 2 16 and tim23-1 confirm 41*.
For CSc1ccc(S(=O)(=O)N2CCC(C(=O)N3CCOCC3)CC2)cc1 the results were NALP1 inh 23, TIM10 inh 4, tim23-1 inh 5, tim10-1 inh -12, SKKanGAS inh -1 and PfHsp90 yeast 2 -57.
